# Test results: the supplement of paper PMC8728848
# Only a selection was taken, and the strongest signals are over-represented in it overall.
# B1: ASA (Allium sativum) (protein)
# chain: KAHEKERMGRNTPSAKLMSIAAVAAILTILASTCMARNLLTNGEGLYAGQSLNVEPYHFIMQEDCNLVLYDHSTAVWATNTDIPGKKECRAVLQSDGNFVVYDADGRPLWASHSVRGNGNYVLVLQEDGNVVIYGSDIWSTGTYVKAARGPVVVAMNGTVDGGSLIRPVIVNKNHVPVIRKVGTLSRNILRNDEGLYAGQSLDVEPYHFIMHEDCNLVLYDHSTAVWASNTDIPGKKGCKAVLQSDGNFVVYDAEGRSLWASHSVRGNGNYVLVLQEDGNVVIYGSDIWSTDTYRKSARGPVIRKVGTLAGAA
# Experiments:
# Test in all cases: glycan array binding signal (z-score within array); higher = stronger binding
# Conditions in all cases: glycan notation: IUPAC condensed, linker removed
# [1] = target: Fuc(a1-2)Gal
# Outline: (§1)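 The binding signal is a Z-score computed within each array and averaged over linkers. Arrays of the same protein sequence at different concentrations or buffers were also averaged together. Data originate from 3228 arrays in the Consortium for Functional Glycomics database, kept only where the protein sequence was available.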
# [2] = target: Fuc(a1-2)Gal(b1-4)[Fuc(a1-3)]GalNAc(b1-3)Gal(b1-4)[Fuc(a1-3)]GlcNAc(b1-3)Gal(b1-4)[Fuc(a1-3)]GalNAc
# Outline: as §1
# [3] = target: Fuc(a1-3)[Gal(b1-4)]GlcNAc(b1-4)Gal(b1-4)[Fuc(a1-3)]GlcNAc(b1-4)Gal(b1-4)[Fuc(a1-3)]GlcNAc
# Outline: as §1
# [4] = target: Gal(b1-3)GalNAc
# Outline: as §1
# [5] = target: Gal(b1-3)GalNAc(b1-3)Gal(b1-4)GlcNAc
# Outline: as §1
# [6] = target: Gal(b1-3)[GlcNAc(b1-6)]GalNAc
# Outline: as §1
# [7] = target: Gal(b1-4)GlcNAc(b1-3)GalNAc
# Outline: as §1
# [8] = target: Gal4S6S(b1-4)GlcNAc
# Outline: as §1
# [9] = target: GalNAc(b1-4)GlcNAc
# Outline: as §1
# [10] = target: Glc(a1-6)Glc(a1-6)Glc
# Outline: as §1
# [11] = target: Man(a1-2)Man(a1-2)Man(a1-3)Man
# Outline: as §1
# [12] = target: Man(a1-2)Man(a1-3)[Man(a1-2)Man(a1-6)]Man
# Outline: as §1
# [13] = target: Man(a1-2)Man(a1-3)[Man(a1-3)[Man(a1-6)]Man(a1-6)]Man(b1-4)GlcNAc(b1-4)GlcNAc
# Outline: as §1
# [14] = target: Man(a1-3)[Man(a1-6)]Man(a1-6)[Man(a1-3)]Man(b1-4)GlcNAc(b1-4)GlcNAc
# Outline: as §1
# [15] = target: Man(a1-3)[Man(a1-6)]Man(b1-4)GlcNAc(b1-4)GlcNAc
# Outline: as §1
# [16] = target: Neu5Ac(a2-3)Gal(b1-3)GalNAc(b1-3)Gal(a1-4)Gal(b1-4)Glc
# Outline: as §1
# [17] = target: Neu5Ac(a2-3)[GalNAc(b1-4)]Gal(b1-4)GlcNAc
# Outline: as §1
# [18] = target: Neu5Gc(a2-3)Gal(b1-4)Glc
# Outline: as §1
binder,measurement,setting,value
B1,glycan array binding signal (z-score),[1],-0.156
same,glycan array binding signal (z-score),[2],-0.081
same,glycan array binding signal (z-score),[3],-0.229
same,glycan array binding signal (z-score),[4],-0.222
same,glycan array binding signal (z-score),[5],-0.231
same,glycan array binding signal (z-score),[6],-0.211
same,glycan array binding signal (z-score),[7],-0.23
same,glycan array binding signal (z-score),[8],-0.222
same,glycan array binding signal (z-score),[9],-0.151
same,glycan array binding signal (z-score),[10],-0.228
same,glycan array binding signal (z-score),[11],6.7
same,glycan array binding signal (z-score),[12],2.2
same,glycan array binding signal (z-score),[13],6.08
same,glycan array binding signal (z-score),[14],5.45
same,glycan array binding signal (z-score),[15],6.64
same,glycan array binding signal (z-score),[16],-0.228
same,glycan array binding signal (z-score),[17],-0.172
same,glycan array binding signal (z-score),[18],-0.208
